Structures are written as SMILES. Activity calls are given as the source filed them.

We go through 14 compounds from PubChem BioAssay.

The nature of test [1]: binders of probe aFSTL3 on microarray, primary screen, stem cell growth factor project, biochemical, small-molecule microarray, fluorescence 635/667 (AID 1064).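 Note: measures binding of the biotinylated anti-FSTL3 antibody to printed compounds.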 The following applies: higher = more signal.
The nature of test [2]: binders from COS7 lysate, DM2A8 probe, primary screen, torsin A project, cell lysate, small-molecule microarray, fluorescence 635/667 (AID 1065). The following applies: higher = more signal, COS7 lysate expressing mutant human TOR1A.
A short description of test [3]: binders of probe aFGF2 on microarray, primary screen, stem cell growth factor project, biochemical, small-molecule microarray, fluorescence 635/667 (AID 1067).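 Note: measures binding of biotinylated aFGF2 protein to printed compounds on slides; z-score merges feature fluorescence and signal-to-noise across triplicate slides.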 Conditions: higher = more signal.
A short description of test [4]: binders of probe aFGF10 on microarray, primary screen, stem cell growth factor project, biochemical, small-molecule microarray, fluorescence 635/667 (AID 1071).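 Note: score merges 667 nm spot intensity and signal to noise from triplicate slides.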 Conditions: higher = more signal.
Test [5] has as its target Neurogenic locus notch homolog protein 2 (Homo sapiens) (UniProt Q04721). The test is described as follows: Notch2 binders on small-molecule microarrays, primary screen, biochemical, small-molecule microarray, 635 nm fluorescence, stem cell growth factors (AID 1073). The following applies: Notch2 binding, higher = more signal.
The target of test [6] is Pro-neuregulin-1, membrane-bound isoform (Homo sapiens) (UniProt Q02297). Nature of the test: NRG1 binders on small-molecule microarrays, primary screen, psychiatric disease protein project, biochemical, small-molecule microarray, fluorescence 635/667 (AID 1075).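 Note: score combines 667 nm spot fluorescence with signal to noise.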 The following applies: NRG1 binding, 635 nm fluorescence, higher = more signal.
Sequence of Pro-neuregulin-1, membrane-bound isoform (Homo sapiens) (Q02297 whole entry, looked up, the tested form may be a part, canonical isoform): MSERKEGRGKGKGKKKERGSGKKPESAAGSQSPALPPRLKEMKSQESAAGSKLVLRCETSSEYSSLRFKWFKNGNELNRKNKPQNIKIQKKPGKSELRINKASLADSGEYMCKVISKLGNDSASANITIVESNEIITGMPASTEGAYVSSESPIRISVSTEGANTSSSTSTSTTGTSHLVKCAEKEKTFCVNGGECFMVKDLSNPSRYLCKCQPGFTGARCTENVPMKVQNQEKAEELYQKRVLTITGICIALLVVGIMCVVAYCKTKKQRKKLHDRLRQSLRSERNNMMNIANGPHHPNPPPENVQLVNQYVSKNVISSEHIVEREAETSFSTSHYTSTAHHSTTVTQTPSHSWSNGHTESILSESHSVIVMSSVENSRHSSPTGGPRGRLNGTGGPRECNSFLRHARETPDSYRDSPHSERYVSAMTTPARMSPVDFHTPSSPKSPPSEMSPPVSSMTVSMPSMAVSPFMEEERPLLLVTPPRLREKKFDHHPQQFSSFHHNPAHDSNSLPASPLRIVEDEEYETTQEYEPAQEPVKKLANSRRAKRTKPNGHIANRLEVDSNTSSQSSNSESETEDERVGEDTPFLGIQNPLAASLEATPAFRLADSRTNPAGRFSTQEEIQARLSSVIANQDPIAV
For test [7], the system named is Neuregulin-1 EGF-like domain. Nature of the test: binders of neuregulin-1 EGF-like domain, primary screen, biochemical, small-molecule microarray, 635 nm fluorescence (AID 1081).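 Note: binding of the protein to compounds printed on small-molecule microarray slides.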 Conditions: small-molecule microarray binding, higher = more signal.
Test [8] can be described thus: FRG1 promoter luciferase signal modulators, primary screen, FRG1 inhibition for FSHD, cell-based, C2C12 myotubes, firefly/Renilla luciferase, luminescence (AID 1084). The following applies: higher = more signal, called active from +8 up or from −8 down.
Test [9] can be described thus: binders of probe aFST on microarray, primary screen, stem cell growth factor project, biochemical, small-molecule microarray, fluorescence 635/667 (AID 1086).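 Note: score merges 667 nm fluorescence with signal-to-noise of each printed compound spot.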 Conditions: higher = more signal.
The nature of test [10]: binders of probe aHhip on microarray, primary screen, stem cell growth factor project, biochemical, small-molecule microarray, fluorescence 635/667 (AID 1087).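 Note: score merges spot fluorescence at 667nm with spot signal to noise ratio.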 Conditions: higher = more signal.

Sequence of Neurogenic locus notch homolog protein 2 (Homo sapiens) (Q04721 whole entry, looked up, canonical isoform): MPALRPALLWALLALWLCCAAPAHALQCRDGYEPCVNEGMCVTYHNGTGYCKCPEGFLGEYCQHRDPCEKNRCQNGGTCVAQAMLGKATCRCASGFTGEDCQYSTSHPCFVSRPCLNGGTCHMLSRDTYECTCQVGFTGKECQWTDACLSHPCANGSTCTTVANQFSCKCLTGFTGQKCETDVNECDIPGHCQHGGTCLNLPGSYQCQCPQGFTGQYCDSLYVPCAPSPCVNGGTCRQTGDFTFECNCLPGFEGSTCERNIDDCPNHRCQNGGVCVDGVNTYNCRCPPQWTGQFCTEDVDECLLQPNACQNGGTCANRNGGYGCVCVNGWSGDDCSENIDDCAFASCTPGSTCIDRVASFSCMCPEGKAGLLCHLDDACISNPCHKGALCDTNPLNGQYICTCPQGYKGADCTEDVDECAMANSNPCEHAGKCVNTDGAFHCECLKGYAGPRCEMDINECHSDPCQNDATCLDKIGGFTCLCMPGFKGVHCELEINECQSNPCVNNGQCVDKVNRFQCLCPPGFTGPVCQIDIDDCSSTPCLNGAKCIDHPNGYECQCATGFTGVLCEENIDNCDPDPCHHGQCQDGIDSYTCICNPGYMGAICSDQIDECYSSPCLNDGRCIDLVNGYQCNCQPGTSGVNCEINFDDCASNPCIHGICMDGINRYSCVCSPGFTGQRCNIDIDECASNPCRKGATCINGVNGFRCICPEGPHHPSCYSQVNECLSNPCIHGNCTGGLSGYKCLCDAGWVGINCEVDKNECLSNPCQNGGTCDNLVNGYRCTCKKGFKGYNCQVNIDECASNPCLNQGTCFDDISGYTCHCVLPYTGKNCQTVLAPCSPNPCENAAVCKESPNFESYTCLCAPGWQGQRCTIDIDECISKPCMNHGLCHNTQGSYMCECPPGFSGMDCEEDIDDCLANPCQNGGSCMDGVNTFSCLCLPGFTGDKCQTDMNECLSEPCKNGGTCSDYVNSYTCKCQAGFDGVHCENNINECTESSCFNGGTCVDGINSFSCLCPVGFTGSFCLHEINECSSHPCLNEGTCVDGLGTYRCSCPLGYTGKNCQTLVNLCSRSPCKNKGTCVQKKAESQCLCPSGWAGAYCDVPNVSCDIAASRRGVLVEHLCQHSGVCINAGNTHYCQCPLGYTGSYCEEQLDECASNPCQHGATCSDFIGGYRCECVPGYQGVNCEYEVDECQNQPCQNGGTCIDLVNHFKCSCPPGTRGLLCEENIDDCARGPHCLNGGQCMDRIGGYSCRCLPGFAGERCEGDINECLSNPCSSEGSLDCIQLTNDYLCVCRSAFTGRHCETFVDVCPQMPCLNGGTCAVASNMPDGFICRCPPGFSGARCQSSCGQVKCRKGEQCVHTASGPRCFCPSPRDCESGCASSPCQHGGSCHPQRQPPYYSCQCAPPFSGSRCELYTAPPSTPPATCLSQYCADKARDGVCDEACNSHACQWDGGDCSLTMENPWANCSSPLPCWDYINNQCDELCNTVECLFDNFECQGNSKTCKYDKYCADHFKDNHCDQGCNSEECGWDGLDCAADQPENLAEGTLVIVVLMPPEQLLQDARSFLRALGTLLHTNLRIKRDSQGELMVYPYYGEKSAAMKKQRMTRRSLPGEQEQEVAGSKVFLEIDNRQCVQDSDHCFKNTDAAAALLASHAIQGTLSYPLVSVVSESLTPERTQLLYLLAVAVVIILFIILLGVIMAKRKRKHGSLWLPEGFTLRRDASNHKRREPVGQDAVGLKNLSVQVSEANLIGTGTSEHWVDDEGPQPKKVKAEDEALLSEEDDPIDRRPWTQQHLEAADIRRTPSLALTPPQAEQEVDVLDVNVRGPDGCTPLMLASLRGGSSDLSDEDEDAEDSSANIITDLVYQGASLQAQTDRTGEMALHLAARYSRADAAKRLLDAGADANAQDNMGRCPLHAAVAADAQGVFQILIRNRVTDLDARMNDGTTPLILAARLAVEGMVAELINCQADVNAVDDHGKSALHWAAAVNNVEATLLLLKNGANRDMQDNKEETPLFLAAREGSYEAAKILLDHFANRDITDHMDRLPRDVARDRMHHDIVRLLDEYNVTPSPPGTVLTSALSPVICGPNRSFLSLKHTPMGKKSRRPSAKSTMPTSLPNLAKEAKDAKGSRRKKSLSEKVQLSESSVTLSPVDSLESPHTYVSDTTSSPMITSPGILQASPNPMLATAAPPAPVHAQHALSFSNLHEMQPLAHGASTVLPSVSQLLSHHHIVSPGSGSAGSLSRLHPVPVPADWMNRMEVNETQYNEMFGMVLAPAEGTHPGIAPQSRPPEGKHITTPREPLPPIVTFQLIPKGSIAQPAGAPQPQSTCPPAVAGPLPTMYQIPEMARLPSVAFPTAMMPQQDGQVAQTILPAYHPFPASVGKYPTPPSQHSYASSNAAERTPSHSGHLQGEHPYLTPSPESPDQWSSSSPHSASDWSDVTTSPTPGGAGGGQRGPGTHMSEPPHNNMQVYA

`COC(=O)[C@]1(Cc2ccccc2)N=C(c2ccc(OCCCO)cc2)O[C@@H]1c1ccccc1N=[N+]=[N-]`: the composite z-score in [1] was -0.186; in [2], 0.179; in test [3], -0.0268; in [4], -0.13; in test [5], 0.473; in test [6] it was 0.314. For the same compound, the composite z-score in [7] stood at 0.764; in test [9], 0.551; in [10], 0.0373. For the same compound, the z-score in test [8] was 4.51 (inactive).
Consider `COc1ccc([Si](C)(C)[C@@H]2[C@@H](CCn3cc(CCO)nn3)O[C@]3(C(=O)N(Cc4cccc(N5C(=O)c6cccc7cccc5c67)c4)c4ccccc43)[C@H]2C)cc1`, for which the composite z-score in test [1] was -0.429; in [2], -0.179; in test [3] it was -0.103; in test [4] it was 0.359; in [5], 0.275; in test [6], 0.98. Further, the composite z-score in test [7] was 1.04; in test [9], 0.525; in [10], -0.189. In test [8], the z-score is -1.56 (inactive).
As for `C=CCOC(=O)[C@H]1[C@@H]2C(=O)O[C@@H](c3ccccc3)[C@@H](c3ccccc3)N2[C@@H](c2ccc(OCCOC(=O)[C@@H]3C[C@@H]4C(=O)N5CCC[C@H]5C(=O)N4[C@@H]3c3cccc(OCCO)c3)cc2)[C@]12C(=O)Nc1ccc(I)cc12`, the composite z-score in test [1] was -0.34; in test [2], 1.19; in test [3], -0.104; in test [4], 0.397; in test [5], 0.373; in test [6], 1.05. Further, the composite z-score is 1.31 in [7], 0.447 in test [9] and -0.12 in test [10]. Also, in test [8], the z-score is 0.984 (inactive).
As to `COCCOC(=O)N1C(=O)[C@@]2(c3cc(C#CC4(O)CCCCCC4)ccc31)[C@H](C(=O)Nc1nc3ccccc3s1)[C@H]1C(=O)O[C@H](c3ccccc3)[C@H](c3ccccc3)N1[C@@H]2c1ccc(OCCO)cc1`, the composite z-score is -0.568 in test [1]; 0.392 in test [2]; -0.083 in test [3]; 0.797 in test [4]; 1.07 in [5]; 0.727 in test [6]. Besides, the composite z-score in test [7] turned out to be 1.15; in test [9] it was 0.277; in test [10] it was 0.0749. Also, the z-score in test [8] is 4.24 (inactive).
In the case of `O=C(O)C1N=C(c2ccc(OCCCO)cc2)N(c2ccccc2)O1` (stereo not given), the composite z-score in test [1] was 0.158; in test [2], 0.0642; in [3], -0.0474; in test [4], 0.499; in test [5], 0.778; in [6], -0.145. Moreover, the composite z-score in test [7] was 0.527; in test [9], -0.288; in test [10], -0.136. The z-score in test [8] was 2.09 (inactive).
Regarding `COC(=O)c1c2oc(c1C(=O)OC)C(=O)N[C@@H](C(C)C)Cn1cc(nn1)C1(CCCCC1)NC(=O)N[C@H](CO)CC2`, the composite z-score was -0.458 in test [1]; 0.104 in test [2]; -0.124 in test [3]; 0.471 in test [4]; -0.178 in test [5]; 0.356 in test [6]. For the same compound, the values for the composite z-score in [7], in [9] and in test [10] were 0.859, -0.0464 and 0.0881, respectively. Further, the z-score in test [8] is -0.965 (inactive).
Consider `C#CCN(C/C=C/c1ccccc1)[C@H](CO)c1ccccc1`, for which the composite z-score was -0.565 in [1]; 0.484 in [2]; -0.182 in test [3]; -0.254 in test [4]; 0.261 in [5]; -0.516 in [6]. Also, the composite z-score was -0.0706 in test [7], 0.288 in [9] and 0.0156 in [10]. Also, the z-score in test [8] was -0.786 (inactive).
Regarding `C=CCOC(=O)[C@H]1[C@@H]2C(=O)O[C@@H](c3ccccc3)[C@@H](c3ccccc3)N2[C@@H](c2ccc(OCCOC(=O)[C@H]3C[C@H]4C(=O)N[C@@H](CCCCN(C)C)C(=O)N4[C@H]3c3cccc(OCCO)c3)cc2)[C@]12C(=O)Nc1ccc(I)cc12`, the composite z-score was -0.756 in test [1]; 0.67 in test [2]; -0.0659 in test [3]; 0.527 in [4]; 0.914 in test [5]; 0.605 in test [6]. For the same compound, the composite z-score in test [7] was 1.3; in test [9], 0.405; in test [10], -0.179. For the same compound, the z-score in test [8] is 0.0721 (inactive).
`CCOC(=O)C[C@H]1[C@H](OC(=O)c2ccc(-c3ccccc3)cc2)[C@@H](NC(=O)c2ccccc2)c2cc(OCCCO)ccc2N1C(=O)c1ccc2ccccc2n1`: the composite z-score in [1] is -0.168; in [2], 0.732; in [3], -0.105; in [4] it was 0.311; in test [5] it was 0.606; in [6] it was 0.742. The composite z-score is 0.507 in test [7], 0.402 in [9] and -0.0994 in test [10]. Besides, the z-score in test [8] was 1.22 (inactive).
Take `O=C1OCCC=C[C@H]2OC34C=CCN(c5ccc(Cl)cc5)C(=O)[C@H]3N(CCCO)C(=O)[C@@H]4C12` (stereo not given in full): the composite z-score in test [1] is 0.189; in test [2], -0.771; in test [3] it was -0.104; in [4] it was -0.144; in test [5] it was -0.678; in test [6], -0.602. For the same compound, the results for the composite z-score in test [7], in [9] and in test [10] were -0.366, -0.155 and -0.236, respectively. Moreover, in [8], the z-score was 0.923 (inactive).
For `CN1CCC(CCCO)=CC1c1cccs1` (stereo not given), the composite z-score is -0.017 in [1]; 0.0383 in test [2]; -0.159 in test [3]; -0.959 in test [4]; -1.01 in [5]; 0.968 in [6]. Also, the composite z-score in test [7] is 0.72; in [9] it was -0.142; in test [10], -0.0491. Also, in [8], the z-score was 0.159 (inactive).
Take `[N-]=[N+]=NCc1ccccc1[C@@H]1OC(c2ccc(OCCCO)cc2)=N[C@]1(CCS(=O)(=O)c1ccccc1)C(=O)N1CCOCC1`: the composite z-score in [1] came out at 0.788; in test [2] it was 1.17; in [3], 0.0332; in test [4], 0.89; in test [5], 1.64; in test [6] it was 1.48. Further, the values for the composite z-score in test [7], in test [9] and in test [10] were 1.29, 1.25 and -0.0296, respectively. In addition, the z-score in test [8] is 0.291 (inactive).
Take `COc1ccc([C@H]2C[C@H]3C(I)=C[C@@H]2C(=O)[C@]32CO2)cc1`: the composite z-score was -0.434 in test [1]; 0.241 in test [2]; -0.12 in [3]; 0.17 in test [4]; 0.0021 in test [5]; -0.645 in test [6]. The composite z-score was -0.571 in [7], 0.169 in test [9] and -0.0237 in [10]. In addition, in [8], the z-score was 2.29 (inactive).
Turning to `COc1cc(CO)cc(I)c1O[C@H]1C=C(C(=O)NCCO)C[C@@H](N(C(=O)c2cc3ccccc3oc2=O)C2CCCCCC2)[C@@H]1O`, the composite z-score is -0.386 in [1]; 0.419 in test [2]; -0.0935 in test [3]; 0.661 in test [4]; 0.511 in test [5]; -0.19 in [6]. Also, the composite z-score in test [7] is -0.52; in test [9], -0.0938; in test [10], 0.0646. In addition, in test [8], the z-score is -0.738 (inactive).
